About 760 (36%) of roughly 2,100 compounds were called active.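 Rule for the calls: active = thallium-flux fluorescence traces judged by eye to show enhanced or reduced glutamate response, manual score 1 or -1, so both directions (some results past the limit were not filed as active); inactive = the rest, including fluorescent or raised-baseline compounds.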 Only a sample is shown.
Assay: thallium influx changes without GIRK channels – cell-based, HEK-293 rmGlu8, no GIRK, thallium flux, counter-screen for GIRK activator project, confirmation (AID 623868);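 note: extra codes mark interference with 3 for fluorescent and 4 for baseline rise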
Settings: thallium flux fluorescence, at 10 µM, actives lie on both sides, codes: 1 enhancer, -1 blocker, 0 none, thallium stimulus containing EC20 glutamate

| SMILES | manual score |
| --- | --- |
| Cc1ccc(-c2n[nH]c(=S)n2/N=C/c2cccs2)cc1 | 1 (active) |
| CN(C)S(=O)(=O)c1ccc(C(=O)Nc2nnc(-c3ccc4c(c3)CCCC4)o2)cc1 | 0 (inactive) |
| C(/C=C/C=C/Nc1ccccc1)=Nc1ccccc1 | 3 (inactive) |
| COC(=O)c1nc(NC(C)=O)n[nH]1 | 0 (inactive) |
| CCOc1ccccc1C1CC(=O)NC(SCC)=C1C#N (configuration not stated) | 0 (inactive) |
| CCc1nc(SCC(=O)Nc2nnc(CC)s2)c2c(C)c(C)sc2n1 | 1 (active) |
| O=C(N/N=C1\CCCc2ccccc21)c1ccc([N+](=O)[O-])cc1 | 1 (active) |
| COc1ccc(NC(=O)CSc2nnc(-c3ccccn3)n2Cc2ccco2)cc1OC | 0 (inactive) |
| O=c1c2ccccc2[nH]c(=S)n1C1CCCCC1 | 1 (active) |
| CN(C)Cc1cc(C(C)(C)C)c(O)c(C(C)(C)C)c1 | 0 (inactive) |
| COC(=O)c1ccc(-n2c(C)cc(C(=O)CSc3ccc(NC(C)=O)cc3)c2C)cc1 | 0 (inactive) |
| O=C(CSc1nc(O)cc(=O)n1-c1ccccc1)N1CCCCC1 | 2 (inactive) |
| N=c1c2c(ncn1CCN1CCOCC1)Oc1ccc3ccccc3c1C2c1ccccc1 (configuration not stated) | 0 (inactive) |
| CC12CC3(C)CC(C)(C1)CC(C(=O)NC(=S)N1CCOCC1)(C2)C3 | 1 (active) |
| CN(C)c1ccc(/C=N\NC(=S)SCN2C(=O)C3CCC(C)(C2=O)C3(C)C)cc1 (configuration not stated) | 0.5 (inactive) |
| CCOC(=O)/C(=C\C=C1/Sc2cc(OCC)c(OCC)cc2N1CC)C(C)=O | 3 (inactive) |
| Cc1cc([N+](=O)[O-])ccc1-c1ccc(C2Nc3ccccc3C(=O)N2O)o1 (configuration not stated) | 1 (active) |
| Cc1ccc(-n2[nH]c(C)c(C=Nc3cc(C)ccn3)c2=O)cc1 | 1 (active) |
| Cc1ccsc1/C=N/NC(=O)c1sccc1C | 1 (active) |
| Cn1cc(S(=O)(=O)Nc2ccc(F)cc2F)c(=O)n(C)c1=O | 0 (inactive) |
| O=C(Nc1ccc(Cl)cc1)NC1CCCCC1Cc1ccco1 (configuration not stated) | 0 (inactive) |
| Oc1cccc(NC(=S)Nc2ccc(SC(F)F)cc2)c1 | 0 (inactive) |

| SMILES | manual score |
| --- | --- |
| Cn1nc(C(F)(F)F)c2cc(NC(=O)OCc3ccc(F)cc3)sc21 | 0 (inactive) |
| O=C(CNC(=S)NC(=O)c1cccs1)c1ccccc1 | 1 (active) |
| CCC(NC(=O)c1ccccc1O)c1ccccc1 (configuration not stated) | 0 (inactive) |
| CC(C)CNC(=S)NC(=O)c1ccc(F)cc1 | 1 (active) |
| Cc1ccc([N+](=O)[O-])cc1NC(=S)NC(=O)c1ccco1 | 1 (active) |
| CCOC(=O)C1CCN(C(=O)CN(c2ccc(Cl)c(C(F)(F)F)c2)S(C)(=O)=O)CC1 | -1 (active) |
| CCOc1ccc2nc(/N=C/c3c(C)[nH]n(-c4ccccc4)c3=O)sc2c1 | 1 (active) |
| C=C(C)CNC(=S)Nc1cccc2cnccc12 | 0 (inactive) |
| Cc1ccccc1N=Nc1ccc(O)c2ncccc12 | 1 (active) |
| O=[n+]1cc(-c2ccccc2)n([O-])c2c1CCC2 | 0 (inactive) |
| Nn1c(SC/C=C/c2ccccc2)nnc1-c1ccccn1 | 0 (inactive) |
| Clc1cccc(CSc2nc3ccncc3[nH]2)c1 | 0 (inactive) |
| CC1(C)CC(c2nc(-c3ccc(Br)cc3)cs2)CCS1 (configuration not stated) | 0 (inactive) |
| O=C(CSc1nc(-c2ccccc2)cc(C(F)(F)F)n1)NCCN1CCOCC1 | 0 (inactive) |
| Cc1ccc(C2CC2C(=O)NNC(=S)Nc2cccc(C)c2)cc1 (configuration not stated) | 1 (active) |
| CC(C)(C)C(=O)/C=c1\[nH]c(=O)/c(=C\c2ccc(F)cc2)s1 | 0.5 (inactive) |
| Cc1nnc2n(C3CCCCC3)c(=O)c3c4c(sc3n12)COC(C)(C)C4 | -1 (active) |
| CCc1ccc2nc(NC(=O)c3cc(C)on3)sc2c1 | 1 (active) |
| O=C(COc1ccc(Br)cc1Cl)NC(=S)N1CCc2ccccc21 | 0 (inactive) |
| CN(CCC#N)C(=O)CSc1ncnc2sc(-c3ccccc3)cc12 | 0 (inactive) |
| COC(=O)COn1c(SC(C)C)nc2ccccc2c1=O | 0 (inactive) |
| CC(c1ccco1)N(C(=O)c1ccccc1NS(=O)(=O)c1cc([N+](=O)[O-])ccc1Cl)c1ccccn1 (configuration not stated) | 1 (active) |

| SMILES | manual score |
| --- | --- |
| CC(C)n1c(O)c(N=Nc2ccccn2)c2ccccc21 | 0 (inactive) |
| O=C(NC(=S)NCc1ccc(-c2nc3ccccc3s2)cc1)c1ccco1 | 1 (active) |
| Cc1ccc(S(=O)(=O)N/N=C/c2ccc(OC3CSC3)cc2)cc1 | 0 (inactive) |
| CCn1c(=NC(=O)CSC(C)=O)sc2ccccc21 | 1 (active) |
| CC(C)n1cc(NC(=O)c2cc(-c3ccccc3)on2)cn1 | 1 (active) |
| CCN(CC)c1ccc(NC(=O)c2nc3nc(C)cc(C(F)F)n3n2)cc1 | 0 (inactive) |
| CN(Cc1ccccc1)C(=S)NC(=O)c1ccc(-c2ccccc2)cc1 | 1 (active) |
| S=c1[nH]nc(-c2ccco2)n1/N=C/c1cccc(Cl)c1Cl | 1 (active) |
| Cc1cccc(/C=c2\s/c(=C\C(=O)C(C)(C)C)[nH]c2=O)c1 | 0 (inactive) |
| COc1ccc(C(CCNCc2ccccc2F)c2ccc(F)cc2)cc1 (configuration not stated) | 0 (inactive) |
| CCc1cccc(CC)c1-n1c(SCC(=O)N2CCc3ccccc3C2)nnc1-c1cccnc1 | 0 (inactive) |
| C=CCn1c(=S)[nH]c2ccccc2c1=O | 1 (active) |
| O=C(O)c1ccccc1C(=O)Nc1ccc(-c2csc(-c3ccccc3)n2)cc1 | 0 (inactive) |
| Cc1cccc(OCC(=O)NC(=S)Nc2ccccc2N2CCOCC2)c1 | 0 (inactive) |
| CC(C)CC(=O)Nc1ccccc1-c1nnn(CC(=O)N2CCc3ccccc3C2)n1 | 0 (inactive) |
| CCc1sc(NC(=O)CN2CCOCC2)nc1-c1ccccc1 | -1 (active) |
| COc1ccc2nc3oc(C(=O)Nc4ccc(OC)c(OC)c4)cc3cc2c1 | 0 (inactive) |
| CCCCOC(=O)Nc1ccc(C(=O)OCCC)cc1 | 0 (inactive) |
| CCC(=O)N1c2ccc(C)cc2C2=NNC(=S)NC21O (configuration not stated) | 1 (active) |
| COc1ccc(/C=N/n2c(SC)nnc2-c2ccccc2)c(OC)c1OC | -1 (active) |
| S=C(N/N=C/c1ccccc1Cl)Nc1ccccc1 | 0 (inactive) |
| CCOC(=O)C(Cc1ccccc1)NC(=O)Cn1nnc(-c2ccccc2)n1 (configuration not stated) | 0 (inactive) |

| SMILES | manual score |
| --- | --- |
| COc1ccc2c(-c3ccccc3)cc(SCC(=O)N(C)C3CCS(=O)(=O)C3)nc2c1 (configuration not stated) | 1 (active) |
| CCc1c(C)sc(NC(=O)CCc2ccc(OC)cc2)c1C(N)=O | 0 (inactive) |
| O=S(=O)(c1ccccc1)N1CCN(C(=S)Nc2ccc(F)cc2)CC1 | 0 (inactive) |
| O=C(c1cc2nc(-c3ccccc3)cc(-c3ccccc3)n2n1)N1CCN(C(=O)c2ccco2)CC1 | -0.5 (inactive) |
| CON(c1nc(Cl)nc(N(C)C)n1)S(=O)(=O)c1ccccc1Cl | 0 (inactive) |
| Cc1ccc2nsnc2c1S(=O)(=O)Nc1cccc2nsnc12 | 1 (active) |
| CCCSc1nc2sc3c(c2c(=O)[nH]1)CCN(Cc1ccccc1)C3 | 3 (inactive) |
| FC(F)(F)Oc1ccc(NC(=S)NCc2ccccc2)cc1 | 0 (inactive) |
| Cc1ccc(NC(=O)Cc2ccccc2Cl)cc1S(=O)(=O)N(C)C | 0 (inactive) |
| COc1ccc(C)cc1NC(=O)NCCC1=CCCCC1 | 0 (inactive) |
| CC12CC3CC(C)(C1)CC(C(=O)NC(=S)N1CCOCC1)(C3)C2 | 1 (active) |
| COc1ccc(C(=O)NC(=S)N2CCC(C)CC2)cc1 | 1 (active) |
| Cc1cccn2c(=O)c(/C=N/O)c(N3CCCC3)nc12 | 0 (inactive) |
| COc1cc(/C=C2\SC(=S)NC2=O)ccc1OS(=O)(=O)c1ccccc1 | 1 (active) |
| C=C(C)CNC(=S)Nc1nc2c(cc1C(=O)OCC)CCCC2 | 1 (active) |
| CC(=O)C1=C(C)NC(SCC(=O)c2ccc(Cl)cc2Cl)=C(C#N)C1c1ccco1 (configuration not stated) | -1 (active) |
| CC1(C)CC(=O)c2c(noc2-c2ccccc2)C1 | 0 (inactive) |
| CCOc1cc(C2NN=C(c3ccc(C)cc3)S2)ccc1O (configuration not stated) | 1 (active) |
| COC(=O)c1[nH]c2ccc(C)cc2c1NC(=O)CCN1CCN(Cc2ccc3c(c2)OCO3)CC1 | 0 (inactive) |
| CC1CN(C(=O)C2CCCCC2)C(C)CN1C(=O)C1CCCCC1 (configuration not stated) | 0 (inactive) |
| CCOC(=O)c1ccccc1NC(=O)CSc1nnc(Cc2cccn2C)n1-c1ccc(C)cc1 | -1 (active) |
| CC1Cc2nc(SCC(=O)Nc3nc4ccccc4s3)n(C)c(=O)c2S1 (configuration not stated) | -1 (active) |

| SMILES | manual score |
| --- | --- |
| COc1cccc(-c2nnc(Nc3nc4c(F)cccc4s3)o2)c1 | 1 (active) |
| COc1cc(NC(=O)Cc2cccs2)cc(OC)c1 | 0 (inactive) |
| O=C1CC(N2CCN(c3nc4ccccc4s3)CC2)C(=O)N1c1ccc(F)cc1 (configuration not stated) | 0 (inactive) |
| CCOC(=O)c1ccccc1NC(=O)CSc1nnc(COc2ccccc2)n1CC | 0 (inactive) |
| COC(=O)Nc1nc(C)c(C(=O)N(C)C)s1 | 0 (inactive) |
| CCCn1c(=O)c2ccccc2n2c(SCCOc3ccccc3F)nnc12 | -0.5 (inactive) |
| COc1ccc(NC(=O)CSc2nc3ccccc3c(=O)n2CCCN2CCCCC2)c(OC)c1 | 0 (inactive) |
| Fc1ccc(NC(=S)N/N=C/c2cccc(Br)c2)c(F)c1 | 1 (active) |
| Cn1c(C(=O)OC(C(=O)NC2CCCCC2)c2ccncc2)cc2sccc21 (configuration not stated) | 0 (inactive) |
| O=C(c1ccco1)N1CCN(C(=O)c2cnn3c2NC(c2cccs2)CC3C(F)(F)F)CC1 (configuration not stated) | 0 (inactive) |
| CC1CCCN(S(=O)(=O)c2ccc(C(=O)Nc3nnc(-c4ccccc4Cl)o3)cc2)C1 (configuration not stated) | 1 (active) |
| CCC(C)NC(=O)c1ccccc1NC(=O)Nc1ccccc1 (configuration not stated) | 0.5 (inactive) |
| Cc1ccc2nc(NC(=S)NC(=O)c3cccs3)sc2c1 | 0.5 (inactive) |
| CC(C)n1c(=S)[nH]c2ccccc2c1=O | 1 (active) |
| COC(=O)c1ccc(NC(=S)NC(=O)c2c(Cl)cnn2C)cc1 | 1 (active) |
| Cc1[nH]c2ccccc2c1CN1CCc2ccccc2C1 | 0 (inactive) |
| CC12CC3CC(C)(C1)CC(C(=O)NC(=S)N1CCCCC1)(C3)C2 | 1 (active) |
| C=C(C)CNC(=S)N/N=C1\CCCCc2ccccc21 | 0 (inactive) |
| OC(CNCC1CCCO1)Cn1c2ccc(Br)cc2c2cc(Br)ccc21 (configuration not stated) | 0 (inactive) |
